Among the test systems are NCI-H23 lung; NCI-H226 lung; NCI-H322M lung; HOP-62 NSCLC; NCI-H460 lung; HOP-92 NSCLC; NCI-H522 lung; A549/ATCC NSCLC; 786-0 renal; COLO 205 colon; DU-145 prostate; K-562 leukemia; MALME-3M melanoma; MDA-MB-231 breast; RXF 393 renal; SF-268 CNS; SF-539 CNS; M14 melanoma; SF-295 CNS; UACC-257 melanoma.
Common to all, as to assay: NCI-60 one-dose screen, 48 h (100 = growth as untreated, 0 = no growth, -100 = all killed)
Common to all, as to details: 10 µM unless noted

Structures are written as SMILES. About 83,000 compounds went through this panel and 20% of them were active in at least one assay; those are over-represented in the sample as a whole.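 Assay: single dose, 48 h. Readout: percent growth (0 = no net growth; negative = cell death). Active: <10.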 Unmarked numbers belong to inactive results. The source made the active and inactive calls.

The results in this text go back to PubChem BioAssay (NCI).

For the molecule `Cc1sc2nc3[nH]/c(=C\c4ccc(Cl)cc4)c(=O)n3c(=O)c2c1C`, the growth is 103% in the assay on NCI-H23 lung; 100% in the assay with NCI-H226 lung; 103% with NCI-H322M lung; 110% with HOP-62 NSCLC; 104% with NCI-H460 lung; 92.7% with HOP-92 NSCLC. In addition, the growth in the assay on NCI-H522 lung is 88.1%; in the assay with A549/ATCC NSCLC, 94.1%; in the assay with 786-0 renal it was 95.1%; with COLO 205 colon, 112%; in the assay with DU-145 prostate it was 109%; in the assay on K-562 leukemia, 101%. Moreover, the growth with MALME-3M melanoma was 102%; in the assay on MDA-MB-231 breast it was 111%; in the assay with RXF 393 renal it was 99.5%; in the assay with SF-268 CNS, 102%; in the assay on SF-539 CNS it was 103%; in the assay on M14 melanoma, 103%.

In the case of `COc1ccccc1N1CCN(CCn2c(=O)c3c(c4ccccc4n3C)n(C)c2=O)CC1`, the growth is 103% in the assay on NCI-H23 lung; 82.9% with NCI-H226 lung; 101% in the assay on NCI-H322M lung; 107% in the assay with HOP-62 NSCLC; 96.7% in the assay with NCI-H460 lung; 92.1% in the assay with HOP-92 NSCLC. In addition, the growth is 45.2% in the assay on NCI-H522 lung; 71.5% with A549/ATCC NSCLC; 111% with 786-0 renal; 100% in the assay with COLO 205 colon; 107% in the assay with DU-145 prostate; 100% with K-562 leukemia. Also, the growth was 110% with MALME-3M melanoma; 90.4% with MDA-MB-231 breast; 101% with RXF 393 renal; 96.2% in the assay with SF-268 CNS; 97.8% in the assay on SF-295 CNS; 90.6% in the assay with UACC-257 melanoma. In addition, in the assay with M14 melanoma, the growth was 98.8%.

In the case of `Nc1ccc(N2CCOCC2)cc1`, the growth was 86.1% in the assay with NCI-H23 lung; 102% with NCI-H226 lung; 91.2% in the assay with NCI-H322M lung; 90.8% with HOP-62 NSCLC; 104% with NCI-H460 lung; 114% in the assay with HOP-92 NSCLC. Besides, the growth in the assay on NCI-H522 lung was 94.1%; with A549/ATCC NSCLC, 110%; in the assay on 786-0 renal it was 92.2%; with COLO 205 colon, 123%; with DU-145 prostate, 118%; in the assay on K-562 leukemia, 102%. The growth was 86.5% with MALME-3M melanoma; 96.1% with MDA-MB-231 breast; 108% in the assay on RXF 393 renal; 107% with SF-268 CNS; 107% in the assay on UACC-257 melanoma; 94.1% in the assay on M14 melanoma.

Consider `CCCCCCCCCCCCCCCC[N+]1(CC)CCCC1`, for which the growth with NCI-H23 lung was -28.6% (active); with NCI-H226 lung, -9.79% (active); in the assay on NCI-H322M lung, 1.53% (active); in the assay with HOP-62 NSCLC, -49.7% (active); in the assay on NCI-H460 lung it was -66.8% (active); with HOP-92 NSCLC, -29.1% (active). Further, the growth in the assay with NCI-H522 lung was -73.7% (active); with A549/ATCC NSCLC it was -63.1% (active); in the assay with 786-0 renal it was -57.7% (active); in the assay on COLO 205 colon, -90.4% (active); with DU-145 prostate, -92.2% (active); in the assay on K-562 leukemia, -34.9% (active). Besides, the growth with MALME-3M melanoma is -49.9% (active); in the assay on MDA-MB-231 breast, -61.6% (active); with SF-268 CNS it was -57% (active); in the assay with SF-295 CNS, -70.1% (active); with SF-539 CNS, -28.4% (active); in the assay on UACC-257 melanoma, -46% (active). In the assay on M14 melanoma, the growth is -45% (active).

`Cc1ccccc1CCO`: the growth in the assay on NCI-H23 lung was 100%; in the assay with NCI-H226 lung it was 93.7%; in the assay on NCI-H322M lung, 90.8%; in the assay with HOP-62 NSCLC, 89.1%; in the assay on NCI-H460 lung, 105%; in the assay with HOP-92 NSCLC it was 104%. The growth in the assay on NCI-H522 lung is 76.2%; with A549/ATCC NSCLC it was 85.4%; in the assay on 786-0 renal, 100%; in the assay on COLO 205 colon, 92.7%; in the assay on DU-145 prostate it was 111%; with K-562 leukemia it was 114%. The growth in the assay with MALME-3M melanoma was 92.5%; with MDA-MB-231 breast, 110%; in the assay on RXF 393 renal, 104%; with SF-268 CNS, 101%; in the assay on SF-295 CNS, 99.6%; in the assay on UACC-257 melanoma, 89.4%. The growth with M14 melanoma was 98.3%.

Turning to `CCCCCCCCCCCCCCCCNCCC[C@@H](C)[C@H]1CC[C@H]2[C@@H]3[C@H](OCCCN)C[C@@H]4C[C@H](OCCCN)CC[C@]4(C)[C@H]3C[C@H](OCCCN)[C@]12C`, the growth in the assay with NCI-H23 lung is -39.7% (active); with NCI-H226 lung it was -1.42% (active); in the assay on NCI-H322M lung, -76.8% (active); in the assay on HOP-62 NSCLC, -49.5% (active); in the assay with NCI-H460 lung, -45.5% (active); in the assay with HOP-92 NSCLC, -33.2% (active). Besides, the growth in the assay on NCI-H522 lung is -43.6% (active); in the assay on A549/ATCC NSCLC, -58% (active); with 786-0 renal, -43.1% (active); in the assay on COLO 205 colon, -40.8% (active); in the assay with DU-145 prostate, -82.2% (active); in the assay with K-562 leukemia, -34.7% (active). The growth with MALME-3M melanoma is -60.7% (active); with MDA-MB-231 breast, -98.2% (active); in the assay with RXF 393 renal, -41.2% (active); with SF-268 CNS it was -38.2% (active); with SF-539 CNS it was -68% (active); in the assay on M14 melanoma, -28.7% (active).

For `C#Cc1nc(Nc2cc(C)[nH]n2)c2ccccc2n1`, the growth was -19.4% (active) with NCI-H23 lung; -63.3% (active) in the assay with NCI-H226 lung; -18.2% (active) with NCI-H322M lung; -61.2% (active) with HOP-62 NSCLC; -36.7% (active) in the assay on NCI-H460 lung; -46.3% (active) with HOP-92 NSCLC. For the same molecule, the growth in the assay with NCI-H522 lung is -72.7% (active); with A549/ATCC NSCLC it was -35.7% (active); with 786-0 renal, -60.7% (active); in the assay with COLO 205 colon, -56.6% (active); in the assay on DU-145 prostate, -80% (active); in the assay on K-562 leukemia, 2.59% (active). Further, the growth is -70.8% (active) in the assay with MALME-3M melanoma; -56% (active) in the assay on MDA-MB-231 breast; -86% (active) with SF-268 CNS; -57.9% (active) in the assay with SF-295 CNS; -44.5% (active) with SF-539 CNS; -54.9% (active) in the assay with UACC-257 melanoma. Further, the growth with M14 melanoma is -23.6% (active).

For `Cc1cc(Nc2nc(N3CCNCC3)nc3ccccc23)n[nH]1`, the growth is 96.4% with NCI-H23 lung; 86.5% in the assay with NCI-H226 lung; 91.1% in the assay on NCI-H322M lung; 109% with HOP-62 NSCLC; 93.4% in the assay with NCI-H460 lung; 80.2% in the assay on HOP-92 NSCLC. For the same molecule, the growth was 76.4% in the assay on NCI-H522 lung; 80.8% with A549/ATCC NSCLC; 76.1% in the assay on 786-0 renal; 90.8% in the assay with COLO 205 colon; 119% with DU-145 prostate; 81.5% in the assay with K-562 leukemia. In addition, the growth in the assay with MALME-3M melanoma is 80.4%; with MDA-MB-231 breast, 103%; in the assay with SF-268 CNS it was 90.6%; with SF-295 CNS, 88%; with SF-539 CNS, 79.4%; in the assay with UACC-257 melanoma, 87.1%. In the assay on M14 melanoma, the growth was 92.5%.
